96 molecules from PubChem BioAssay AID372 (MTDP, 2006) can be followed below.

The whole screen tested about 100,000 compounds, of which about 770 (0.77%) were called active. The sample holds actives, similar compounds and a random draw of the others, so the mix is not that of the screen. Cut-off read from the data, not from the text of the source: active = inhibition above about 50%; inactive = the rest.

The term inhibition denotes the change of the read-out against control, counted positive when it falls.

The target of this assay is Gag-Pol polyprotein (Human immunodeficiency virus type 1 group M subtype B (isolate HXB2)) (UniProt P04585). Briefly: RNase H inhibition, HIV 1 Gag Pol polyprotein, FRET biochemical assay, screening (AID 372). The following applies: HIV-1 RT RNase H, FRET RNA/DNA substrate fluorescence; at 10 µM; active compounds read high.
With `COc1cc(C2NC(=O)NC(C)=C2C(=O)OCc2ccc3c(c2)OCO3)cc(OC)c1OC` (stereo unspecified), the inhibition is 9% (inactive).

For the molecule `COc1ccc(Br)cc1/C=C1\SC(N2CCOCC2)=NC1=O`, the inhibition is 52% (active).

With `Cc1ccc2oc(-c3ccc(NC(=O)/C=C/c4ccccc4)cc3O)nc2c1`, the inhibition is 22% (inactive).

Regarding `O=C(Cc1cccc2ccccc12)N/N=C/c1cc(Br)c(O)c(Br)c1O`, the inhibition was 0% (inactive).

`Cc1cc(=O)[nH]c(N/N=C/c2ccc(O)cc2)n1`: the inhibition was 2% (inactive).

Turning to `CCCSc1nc2ccccc2c(=O)n1CC1CCCCC1`, the inhibition is 1% (inactive).

In the case of `COc1ccc(C(=O)CSc2nc3c(c(-c4ccc(C)o4)c2C#N)CCCC3)cc1`, the inhibition was 15% (inactive).

`Cc1ccc(C(=O)N2N=C(c3ccc(Cl)cc3)CC2(O)C(F)(F)F)o1` (stereo unspecified): the inhibition is 20% (inactive).

As to `CCC(=S)/C=C1\Sc2ccc(OC)cc2N1CCCS(=O)(=O)O`, the inhibition was 11% (inactive).

In the case of `COc1ccc2c(c1)c(=O)oc1cc(OCC(=O)c3ccc(F)cc3)ccc12`, the inhibition is 34% (inactive).

For `Cc1ccc(N(CC(=O)O)S(=O)(=O)c2ccccc2)cc1Cl`, the inhibition was 4% (inactive).

As for `O=C(Nc1ccc(N2CCCCC2)cc1)c1ccc(-c2ccccc2)cc1`, the inhibition was 28% (inactive).

For `CC(C)c1ccc(/C=C2/C(=O)NN(c3ccccc3)C2=O)cc1`, the inhibition was 4% (inactive).

Take `Cc1ccccc1Cn1cc(C=C2C(=O)NC(=O)NC2=O)c2ccccc21`: the inhibition was 43% (inactive).

For the molecule `Oc1c(Br)cc(Cl)cc1/C=C/c1ccc2cccc(O)c2n1`, the inhibition is 15% (inactive).

On to `O=C1NC(=S)S/C1=C\c1cccc(OS(=O)(=O)c2ccc([N+](=O)[O-])cc2)c1`, for which the inhibition was 57% (active).

With `Cc1ccc(N2C(=O)NC(=O)/C(=C/c3cn(CC(=O)Nc4ccccc4)c4ccccc34)C2=O)cc1`, the inhibition was 43% (inactive).

With `CCc1ccc(/C=C2/SC(=S)N(CCC(=O)O)C2=O)cc1`, the inhibition is 8% (inactive).

As for `CCOC(=O)c1c2c(n(-c3ccccc3)c1C)C=C(Br)C(=O)C2=O`, the inhibition was 58% (active).

With `O=C(CSc1nc2sc3c(c2c(=O)n1-c1ccc(Cl)cc1)CCCC3)c1ccccc1`, the inhibition is 13% (inactive).

Turning to `O=C1c2ccccc2NC(c2ccccc2O)N1c1ccc(Cl)cc1` (stereo unspecified), the inhibition is 12% (inactive).

`O=c1[nH]c(-c2cccc(O)c2)nc2sc3c(c12)CCCC3`: the inhibition is 22% (inactive).

Consider `C=CCNC(=O)Nc1ccc2nc3c4ccccc4c4ccccc4c3nc2c1`, for which the inhibition is 51% (active).

`CCOc1ccccc1NC(=O)CCCN1C(=O)/C(=C/c2ccc(C)cc2)SC1=S`: the inhibition was 27% (inactive).

`CCc1ccc2oc(-c3ccc(C)c(NC(=O)COc4ccccc4)c3)nc2c1`: the inhibition is 44% (inactive).

Consider `C=CCn1c(CCCN2C(=O)c3cccc4cccc(c34)C2=O)nnc1SC/C=C/c1ccccc1`, for which the inhibition was 8% (inactive).

Regarding `Cc1ccccc1-c1nc2ccccc2c(=O)n1/N=C/c1c[nH]c2ccccc12`, the inhibition was 10% (inactive).

`Oc1ccc2ccccc2c1CN1CCOCC1`: the inhibition was 7% (inactive).

As to `COc1cc(/C=C2\SC(=S)N(c3cccc(Cl)c3)C2=O)ccc1O`, the inhibition was 38% (inactive).

As for `CS(=O)(=O)N(Cc1ccc(C(=O)Nc2cccc(C(F)(F)F)c2)cc1)c1cccc(Cl)c1`, the inhibition was 0% (inactive).

With `Cc1cc2ncn(S(=O)(=O)c3ccc(Cl)c([N+](=O)[O-])c3)c2cc1C`, the inhibition was 23% (inactive).

Consider `COc1ccc(I)cc1S(=O)(=O)N1CCN(c2ccc(F)cc2)CC1`, for which the inhibition was 16% (inactive).

Turning to `Cc1ccc(S(=O)(=O)/N=C2\C=CC(=O)C(Br)=C2)cc1`, the inhibition was 20% (inactive).

For the molecule `O=C1NC(=S)S/C1=C\c1ccccc1OCCOc1ccccc1Cl`, the inhibition is 46% (inactive).

For the molecule `COc1ccc(C(=O)Nc2ccc(I)cc2Cl)cc1OC`, the inhibition is 8% (inactive).

Consider `CCN(CC)c1ccc(C(NC(C)=O)NC(C)=O)cc1`, for which the inhibition is 0% (inactive).

As to `Cc1cc(C)cc(OCC(=O)Nc2cccc(-c3nc4ccccc4s3)c2)c1`, the inhibition was 53% (active).

On to `CCOc1ccccc1NC(=O)CCN1C(=O)/C(=C/c2ccccc2Cl)SC1=S`, for which the inhibition is 13% (inactive).

As to `COc1ccc(C(=O)Nc2ccc3nn(-c4ccc(C)c(Cl)c4)nc3c2)cc1[N+](=O)[O-]`, the inhibition is 53% (active).

As to `O=C(Nc1ccc(-c2nc3ccccc3o2)cc1)c1cccs1`, the inhibition was 5% (inactive).

For the molecule `COc1cccc(OCCCOc2ccccc2[N+](=O)[O-])c1`, the inhibition is 14% (inactive).

Turning to `O=C(/C(=C\c1ccc([N+](=O)[O-])cc1)n1cncn1)c1ccc(Cl)cc1Cl`, the inhibition is 16% (inactive).

With `CC1=C(C(=O)OC2CCCCCC2)C(c2ccc(C)cc2)NC(=O)N1` (stereo unspecified), the inhibition was 36% (inactive).

Take `Cc1cc(Oc2cc(NC(=O)c3cc(-c4ccccc4)nc4ccccc34)cc([N+](=O)[O-])c2)ccc1Cl`: the inhibition was 0% (inactive).

For the molecule `CCN(CC)c1ccc(/C=N/Nc2nc(-c3cc4cccc(OC)c4oc3=O)cs2)c(O)c1`, the inhibition was 53% (active).

For the molecule `COc1ccc(C(=O)NC(=S)Nc2ccc(S(=O)(=O)N=C(N)N)cc2)cc1`, the inhibition was 2% (inactive).

Take `CCC1CCc2c(sc(N)c2C#N)C1` (stereo unspecified): the inhibition is 18% (inactive).

`COc1cc(OC)c(/C=C2\C(=O)NC(=S)N(c3cccc(Cl)c3)C2=O)cc1Br`: the inhibition was 9% (inactive).

With `O=C(NNC(=O)c1cccc(O)c1)c1ccc(Br)cc1`, the inhibition is 10% (inactive).

As for `COc1c(Cl)cc(C(=O)Nc2cccc(-c3nc4cc(C)cc(C)c4o3)c2)cc1Cl`, the inhibition is 20% (inactive).

In the case of `CCOC(=O)/C=C/COc1ccc2oc(-c3ccccc3)c(C(=O)OCC)c2c1`, the inhibition is 10% (inactive).

For `NC(=O)c1c(/N=C/c2cc(Cl)cc(Cl)c2O)sc2c1CCCC2`, the inhibition is 11% (inactive).

`COc1ccc(CC(=O)NNC(=O)c2ccc(Cl)cc2)cc1OC`: the inhibition is 9% (inactive).

On to `Cc1nc(=O)c(-c2ccccc2)c(C)n1-c1ccc(C(=O)O)c(O)c1`, for which the inhibition was 0% (inactive).

In the case of `COc1ccc(-c2n[nH]c(=S)n2N=C/C(Br)=C/c2ccccc2)cc1`, the inhibition is 21% (inactive).

As for `Cc1cccc2c(N=NC(=O)COc3cccc(Br)c3)c(O)n(C)c12`, the inhibition is 20% (inactive).

For the molecule `COc1ccc(-n2cccc2/C=C2/SC(=O)N(C)C2=O)cc1`, the inhibition is 53% (active).

For `CCCC(=O)Nc1sc(C(=O)N(CC)CC)c(C)c1C(=O)OC`, the inhibition was 24% (inactive).

As to `CC1SC(c2cccc(Cl)c2)NC1=O` (stereo unspecified), the inhibition was 0% (inactive).

Regarding `CCOC(=O)c1sc(N/N=C/c2ccccc2O)nc1C`, the inhibition was 58% (active).

`COc1ccccc1C(=S)N1CCOCC1`: the inhibition is 70% (active).

For the molecule `COc1cc(/C=N/N2C(=O)c3cccc4cccc(c34)C2=O)cc(I)c1O`, the inhibition is 13% (inactive).

With `COc1ccc(C(=O)Nc2nccs2)c(OC)c1`, the inhibition is 4% (inactive).

On to `COc1ccc(OC)c(NC(=O)c2ccc(Cl)cc2)c1`, for which the inhibition is 8% (inactive).

On to `O=C(O)c1c[nH]c2ccc(Br)cc2c1=O`, for which the inhibition is 13% (inactive).

For the molecule `CCc1c(C)sc(NC(=O)C2CCCCC2C(=O)O)c1C#N` (stereo unspecified), the inhibition was 75% (active).

For the molecule `CCN(CC)c1ccc(/C=N/NC(=O)CCC(=O)Nc2cccc(Cl)c2C)c(O)c1`, the inhibition was 6% (inactive).

Take `C=CCOCCN(CCOCC=C)C1=NS(=O)(=O)c2cc([N+](=O)[O-])ccc21`: the inhibition is 8% (inactive).

`COc1ccc(C(=O)Nc2cccc(/C=C/C(=O)c3ccccc3)c2)cc1OC`: the inhibition was 3% (inactive).

Regarding `CC1=C(C(=O)OC2CCCCCCC2)C(c2ccccc2)NC(=O)N1` (stereo unspecified), the inhibition was 57% (active).

`O=C(c1c(Cl)cccc1Cl)N1CCN(c2ccc(Cl)cc2)CC1`: the inhibition was 9% (inactive).

For `Cc1ccc(-c2ccccc2)n1-c1ccc(Cl)c(C(=O)O)c1`, the inhibition was 3% (inactive).

For `COc1ccc(-n2nc3cc(C)c(NC(=O)c4ccc([N+](=O)[O-])cc4)cc3n2)cc1`, the inhibition is 10% (inactive).

For the molecule `Clc1cccc(OCCN2CCOCC2)c1Cl`, the inhibition was 0% (inactive).

Take `COc1ccc(OC)c(/C=C2/SC(=S)N(c3ccc(Cl)cc3)C2=O)c1`: the inhibition was 4% (inactive).

As to `COc1ccc(-n2nc3cc(C)c(N)cc3n2)cc1`, the inhibition is 22% (inactive).

As to `Cc1ccc(-c2nc3cc(NC(=O)c4ccc([N+](=O)[O-])o4)ccc3o2)cc1Br`, the inhibition is 54% (active).

As for `Cc1cc(=O)oc2c(C)c3occ(-c4ccccc4)c3cc12`, the inhibition was 31% (inactive).

In the case of `O=C(O)c1cccc(-c2ccc(/C=C3\SC(=S)N(c4ccc([N+](=O)[O-])cc4)C3=O)o2)c1`, the inhibition is 12% (inactive).

In the case of `N#Cc1c(-c2ccco2)c2c([nH]c1=S)CCCC2`, the inhibition was 63% (active).

On to `COC(=O)c1ccccc1NS(=O)(=O)c1ccccc1`, for which the inhibition was 57% (active).

Consider `Cc1ccc(-n2c(C)cc(/C=C(/C#N)C(=O)Nc3ccc(Cl)cc3)c2C)cc1C`, for which the inhibition is 8% (inactive).

Turning to `CCOC(=O)c1ccc(N2C(=N)S/C(=C\c3ccc(N4CCOCC4)cc3)C2=O)cc1`, the inhibition is 15% (inactive).

Consider `Oc1ccc(/C=N/n2c(-c3ccccc3)n[nH]c2=S)cc1O`, for which the inhibition is 55% (active).

In the case of `COc1cc(C(=O)NCc2ccc(C(=O)O)cc2)cc(OC)c1OC`, the inhibition was 7% (inactive).

Turning to `Cc1cccc(C)c1NC(=O)c1ccc(-c2ccc(Cl)cc2Cl)o1`, the inhibition was 28% (inactive).

Regarding `COC(=O)c1ccc(COc2ccc3c(c2)oc(=O)c2ccccc23)cc1`, the inhibition was 48% (inactive).

In the case of `O=C1NC(=O)N(c2ccccc2)C(=O)/C1=C/c1cccn1-c1ccc(Br)cc1`, the inhibition was 29% (inactive).

Turning to `O=[N+]([O-])c1ccc(NCCCNS(=O)(=O)c2ccc(Cl)cc2)cc1`, the inhibition is 8% (inactive).

Take `CC(=O)Nc1nc(-c2ccc(Cl)cc2)nc(C)c1C(C)=O`: the inhibition was 3% (inactive).

As for `Cc1ccc(-c2nc3ccccc3o2)cc1NC(=O)COc1ccc(Cl)cc1`, the inhibition is 9% (inactive).

As to `CCOC(=O)C1=C(C)N=c2s/c(=C/c3ccc(-c4ccc(C)c([N+](=O)[O-])c4)o3)c(=O)n2C1c1ccc(N(C)C)cc1` (stereo unspecified), the inhibition was 43% (inactive).

Turning to `O=C1NC(=S)NC(=O)C1=Cc1ccc(OCc2ccccc2Cl)cc1`, the inhibition was 35% (inactive).

As to `Cc1[nH]n(-c2ccccc2)c(=O)c1N=Nc1ccccc1Br`, the inhibition was 5% (inactive).

As to `N#C/C(=C/c1ccc(Sc2ccccc2)o1)C(=O)NCc1ccccc1`, the inhibition was 25% (inactive).

`CC(=O)C1=C(C)NC(SCC(=O)c2ccc(C)cc2)=C(C#N)C1c1ccc(Br)cc1` (stereo unspecified): the inhibition was 18% (inactive).
